Assay results from PubChem BioAssay (EPA / NIEHS).
The source made the active and inactive calls. How the source made its calls: active means hit-call score of the fitted dose curve at least 0.9, where 1 is the maximum; inactive means score below 0.9.

Key:
[1] = ATG_ISRE_CIS: Attagene CIS-FACTORIAL HepG2 Assay for human Interferon Regulatory Factor 1 (IRF1) binding to an Interferon-Stimulated Response Element (ISRE) (AID 2282948); conditions: HepG2 ISRE cis-reporter (Attagene), mRNA transcription readout; actives raise or lower the signal
Outline: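 Cell-based cis-reporter assay; HepG2; 24 h exposure; reporter mRNA by RT-PCR plus capillary electrophoresis fluorescence; activity in either direction scored relative to DMSO.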

[2] = ATG_M_32_CIS: Attagene CIS-FACTORIAL HepG2 Assay for M32 Transcription Factor (Internal Marker) (AID 2282949); conditions: HepG2 Attagene cis-factorial M32 reporter, mRNA; actives raise or lower the signal;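 further: background control marker of the multiplexed CIS panel rather than a real target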
Outline: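 Following 24 h chemical exposure of HepG2 cells transiently expressing cis-promoter reporter constructs, reporter transcript levels were determined by RT-PCR with fluorescent labelling and capillary electrophoresis, then fitted bidirectionally against DMSO.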

[3] = ATG_M_06_CIS: Attagene CIS-FACTORIAL HepG2 Assay for M06 Transcription Factor (Internal Marker) (AID 2282950); conditions: HepG2 Attagene CIS-FACTORIAL M06 internal marker reporter; actives raise or lower the signal
Outline: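 Terse: HepG2, transient MRTU transfection (FuGene 6), 24 h dosing; total RNA, oligo(dT) RT, PCR, FAM label, HpaI cut, capillary electrophoresis; bidirectional fit vs DMSO baseline; background-control endpoint.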

[4] = biological target: Hypoxia-inducible factor 1-alpha (Homo sapiens) (UniProt Q16665); assay: ATG_HIF1a_CIS: Attagene CIS-FACTORIAL HepG2 Assay for human Hypoxia Inducible Factor 1 (HIF1A) (AID 2282951); conditions: HepG2 Attagene cis-factorial HIF1a reporter transcription; actives raise or lower the signal
Sequence of Hypoxia-inducible factor 1-alpha (Homo sapiens) (Q16665 whole entry, looked up): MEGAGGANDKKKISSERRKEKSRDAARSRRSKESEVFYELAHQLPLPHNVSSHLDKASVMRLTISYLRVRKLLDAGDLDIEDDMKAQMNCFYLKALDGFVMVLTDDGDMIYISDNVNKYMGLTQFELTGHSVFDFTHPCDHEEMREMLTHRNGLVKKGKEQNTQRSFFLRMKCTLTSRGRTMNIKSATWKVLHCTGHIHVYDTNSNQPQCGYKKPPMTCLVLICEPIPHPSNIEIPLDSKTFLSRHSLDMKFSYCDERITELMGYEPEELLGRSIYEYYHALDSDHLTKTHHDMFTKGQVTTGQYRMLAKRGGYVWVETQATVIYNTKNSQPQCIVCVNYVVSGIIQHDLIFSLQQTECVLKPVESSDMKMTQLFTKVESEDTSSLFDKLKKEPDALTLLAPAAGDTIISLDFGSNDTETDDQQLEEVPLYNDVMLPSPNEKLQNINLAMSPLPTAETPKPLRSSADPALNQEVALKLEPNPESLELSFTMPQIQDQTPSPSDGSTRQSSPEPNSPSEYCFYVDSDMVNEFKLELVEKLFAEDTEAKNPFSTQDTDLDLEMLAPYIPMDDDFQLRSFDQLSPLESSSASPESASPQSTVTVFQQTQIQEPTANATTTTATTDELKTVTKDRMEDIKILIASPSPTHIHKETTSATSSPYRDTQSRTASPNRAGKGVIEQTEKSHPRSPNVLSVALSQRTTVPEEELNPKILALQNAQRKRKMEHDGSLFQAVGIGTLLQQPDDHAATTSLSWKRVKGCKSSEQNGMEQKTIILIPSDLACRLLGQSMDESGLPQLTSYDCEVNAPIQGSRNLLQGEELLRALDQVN
Outline: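 Endogenous-TF cis reporter readout, human HepG2 cells, 24 h incubation; mRNA detected via RT-PCR and capillary electrophoresis fluorescence; DMSO-normalised bidirectional fitting.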

[5] = biological target: Hepatocyte nuclear factor 6 (Homo sapiens) (UniProt Q9UBC0); assay: ATG_HNF6_CIS: Attagene CIS-FACTORIAL HepG2 Assay for human Hepatocyte Nuclear Factor 6 (HNF6) (AID 2282952); conditions: HepG2 Attagene cis-factorial HNF6 reporter transcription; actives raise or lower the signal
Sequence of Hepatocyte nuclear factor 6 (Homo sapiens) (Q9UBC0 whole entry, looked up): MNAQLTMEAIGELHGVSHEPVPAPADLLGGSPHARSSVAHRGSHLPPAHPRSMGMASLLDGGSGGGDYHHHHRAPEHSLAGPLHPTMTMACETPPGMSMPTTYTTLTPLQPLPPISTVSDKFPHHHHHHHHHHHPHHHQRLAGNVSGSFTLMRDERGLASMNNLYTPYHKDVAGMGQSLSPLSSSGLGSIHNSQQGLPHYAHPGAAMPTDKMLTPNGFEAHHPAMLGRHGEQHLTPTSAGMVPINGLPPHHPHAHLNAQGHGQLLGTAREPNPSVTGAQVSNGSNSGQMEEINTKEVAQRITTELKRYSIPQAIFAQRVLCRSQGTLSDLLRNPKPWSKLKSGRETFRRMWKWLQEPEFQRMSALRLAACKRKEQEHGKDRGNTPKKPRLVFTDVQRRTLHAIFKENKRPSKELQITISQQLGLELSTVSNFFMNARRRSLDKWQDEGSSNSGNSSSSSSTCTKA
Outline: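 Cells are HepG2 carrying transiently transfected cis-promoter reporter units. Treatment lasts 24 h, after which reporter transcripts are reverse-transcribed, amplified, FAM-labelled and sized by capillary electrophoresis. DMSO serves as baseline.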

[6] = biological target: Heat shock factor protein 1 (Homo sapiens) (UniProt Q00613); assay: ATG_HSE_CIS: Attagene CIS-FACTORIAL HepG2 Assay for human Heat Shock Transcription Factor 1 (HSE) (AID 2282953); conditions: HepG2 HSE cis-reporter, Attagene RNA transcription; actives raise or lower the signal
Sequence of Heat shock factor protein 1 (Homo sapiens) (Q00613 whole entry, looked up, the tested form may be a part): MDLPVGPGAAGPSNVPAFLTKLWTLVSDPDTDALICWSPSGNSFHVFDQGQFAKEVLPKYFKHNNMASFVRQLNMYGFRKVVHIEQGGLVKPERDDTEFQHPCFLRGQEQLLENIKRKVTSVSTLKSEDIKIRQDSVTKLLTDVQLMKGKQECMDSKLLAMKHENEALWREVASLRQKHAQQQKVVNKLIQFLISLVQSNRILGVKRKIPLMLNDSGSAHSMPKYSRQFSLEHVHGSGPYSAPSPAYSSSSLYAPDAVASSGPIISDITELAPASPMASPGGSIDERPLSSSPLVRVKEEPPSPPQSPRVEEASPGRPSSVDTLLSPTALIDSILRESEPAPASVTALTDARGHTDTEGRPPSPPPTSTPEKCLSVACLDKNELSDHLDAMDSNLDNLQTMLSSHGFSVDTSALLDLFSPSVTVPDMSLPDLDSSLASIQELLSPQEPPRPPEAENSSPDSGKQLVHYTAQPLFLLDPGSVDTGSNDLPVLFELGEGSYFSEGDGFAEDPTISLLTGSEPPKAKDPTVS
Outline: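 Read-out: fluorescence of reporter-specific RT-PCR fragments separated by capillary electrophoresis. HepG2 carrying transfected cis-element reporter units; 24 h dosing; activity fitted in both directions relative to DMSO baseline.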

[7] = ATG_MRE_CIS: Attagene CIS-FACTORIAL HepG2 Assay for human Metal Responsive Element (MRE) (AID 2282954); conditions: HepG2 MRE cis-reporter transcription, Attagene multiplex; actives raise or lower the signal
Outline: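 HepG2 cells transiently transfected with multiple cis-element reporter units measure endogenous MTF1-driven transcription. After 24 h compound exposure, reporter mRNA is quantified by RT-PCR with 6-FAM labelling, HpaI digestion and capillary electrophoresis; bidirectional fits versus DMSO.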

[8] = biological target: Paired box protein Pax-6 (Homo sapiens) (UniProt P26367); assay: ATG_Pax6_CIS: Attagene CIS-FACTORIAL HepG2 Assay for human Paired Box 6 (PAX6) (AID 2282956); conditions: HepG2 CIS-FACTORIAL PAX6 reporter transcription, RNA readout; actives raise or lower the signal
Sequence of Paired box protein Pax-6 (Homo sapiens) (P26367 whole entry, looked up): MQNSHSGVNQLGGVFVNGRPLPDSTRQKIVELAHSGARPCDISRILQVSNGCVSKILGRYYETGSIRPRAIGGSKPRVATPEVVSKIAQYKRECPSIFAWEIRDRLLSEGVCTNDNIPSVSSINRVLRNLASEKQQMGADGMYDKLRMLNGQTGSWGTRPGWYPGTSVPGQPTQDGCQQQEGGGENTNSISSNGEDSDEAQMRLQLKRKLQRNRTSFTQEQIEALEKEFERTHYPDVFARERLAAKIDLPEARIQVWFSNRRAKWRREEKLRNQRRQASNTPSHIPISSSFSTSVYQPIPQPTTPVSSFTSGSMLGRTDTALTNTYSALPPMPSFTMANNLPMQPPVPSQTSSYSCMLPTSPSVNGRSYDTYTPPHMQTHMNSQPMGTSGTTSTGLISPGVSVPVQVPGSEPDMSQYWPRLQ
Outline: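 Multiplexed cis-reporter HepG2 system; 24 h treatment; reporter mRNA read by RT-PCR/CE fluorescence; bidirectional fit vs DMSO.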

[9] = ATG_PXRE_CIS: Attagene CIS-FACTORIAL HepG2 Assay for human Pregnane X Receptor Element (PXRE) (AID 2282957); conditions: HepG2 Attagene CIS-FACTORIAL PXRE reporter, mRNA; actives raise or lower the signal
Outline: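 Multiplexed cis-reporter assay in transiently transfected human HepG2 cells; 24 h chemical exposure. Reporter transcripts quantified by RT-PCR with fluorescent labeling and capillary electrophoresis.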

[10] = ATG_RORE_CIS: Attagene CIS-FACTORIAL HepG2 Assay for human RAR-related Orphan Receptor Element (RORE) (AID 2282959); conditions: HepG2 Attagene cis-factorial RORE reporter, mRNA; actives raise or lower the signal
Outline: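 Measured here: transcript induction of a cis-regulated reporter in HepG2 cells transiently transfected via FuGene 6. After 24 h, RNA was processed by RT-PCR and fluorescent capillary electrophoresis; DMSO defined baseline activity.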

[11] = ATG_Sox_CIS: Attagene CIS-FACTORIAL HepG2 Assay for human SRY-box transcription factor (SOX) (AID 2282960); conditions: HepG2 Attagene cis-factorial SOX reporter, mRNA; actives raise or lower the signal
Outline: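 Using transiently transfected HepG2 cells, reporter transcription driven by cis elements was assessed 24 h after dosing. Signal was fluorescence of capillary-separated RT-PCR products, with DMSO defining baseline activity.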

[12] = biological target: Transcription factor Sp1 (Homo sapiens) (UniProt P08047); assay: ATG_Sp1_CIS: Attagene CIS-FACTORIAL HepG2 Assay for human Specificity Protein 1 (Sp1) (AID 2282961); conditions: HepG2 Sp1 cis-reporter transcription, actives raise or lower the signal
Sequence of Transcription factor Sp1 (Homo sapiens) (P08047 whole entry, looked up): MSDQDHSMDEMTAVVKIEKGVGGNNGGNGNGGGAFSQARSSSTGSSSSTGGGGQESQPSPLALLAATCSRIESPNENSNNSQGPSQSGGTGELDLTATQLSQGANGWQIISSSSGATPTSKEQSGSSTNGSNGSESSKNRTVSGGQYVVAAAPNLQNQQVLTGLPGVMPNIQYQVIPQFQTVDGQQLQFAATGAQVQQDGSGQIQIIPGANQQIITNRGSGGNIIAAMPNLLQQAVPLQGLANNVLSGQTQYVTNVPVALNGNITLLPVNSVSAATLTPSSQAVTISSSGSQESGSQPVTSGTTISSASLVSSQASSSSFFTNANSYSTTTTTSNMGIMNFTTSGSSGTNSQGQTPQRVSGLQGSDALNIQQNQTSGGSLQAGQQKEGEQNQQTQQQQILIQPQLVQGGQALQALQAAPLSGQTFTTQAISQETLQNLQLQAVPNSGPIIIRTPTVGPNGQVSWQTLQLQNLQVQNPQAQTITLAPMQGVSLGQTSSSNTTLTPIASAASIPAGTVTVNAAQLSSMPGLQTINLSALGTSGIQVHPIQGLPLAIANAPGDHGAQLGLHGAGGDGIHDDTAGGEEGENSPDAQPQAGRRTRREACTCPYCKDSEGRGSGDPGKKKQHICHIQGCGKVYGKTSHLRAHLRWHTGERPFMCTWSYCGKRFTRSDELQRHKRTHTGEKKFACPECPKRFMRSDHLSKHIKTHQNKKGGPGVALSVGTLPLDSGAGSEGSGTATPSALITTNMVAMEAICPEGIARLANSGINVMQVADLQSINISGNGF
Outline: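 After transient transfection of HepG2 cells with cis-promoter reporter units and 24 h chemical treatment, reporter transcripts were quantified by RT-PCR and capillary electrophoresis fluorescence. Gain- and loss-of-signal fitted against DMSO.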

[13] = ATG_SREBP_CIS: Attagene CIS-FACTORIAL HepG2 Assay for human Sterol Regulatory Element Binding (SREBP) (AID 2282962); conditions: HepG2 Attagene cis-factorial SREBP reporter, mRNA; actives raise or lower the signal
Outline: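 mRNA induction of transfected cis-promoter reporters in HepG2 cells, 24 h post-dose. Detection: RT-PCR with 6-FAM-labelled products, HpaI digest, capillary electrophoresis. DMSO served as negative control and baseline.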

[14] = biological target: Signal transducer and activator of transcription 3 (Homo sapiens) (UniProt P40763); assay: ATG_STAT3_CIS: Attagene CIS-FACTORIAL HepG2 Assay for human Signal Transducer and Activator of Transcription 3 (STAT3) (AID 2282963); conditions: HepG2, Attagene cis-factorial STAT3 reporter transcription; actives raise or lower the signal
Sequence of Signal transducer and activator of transcription 3 (Homo sapiens) (P40763 whole entry, looked up): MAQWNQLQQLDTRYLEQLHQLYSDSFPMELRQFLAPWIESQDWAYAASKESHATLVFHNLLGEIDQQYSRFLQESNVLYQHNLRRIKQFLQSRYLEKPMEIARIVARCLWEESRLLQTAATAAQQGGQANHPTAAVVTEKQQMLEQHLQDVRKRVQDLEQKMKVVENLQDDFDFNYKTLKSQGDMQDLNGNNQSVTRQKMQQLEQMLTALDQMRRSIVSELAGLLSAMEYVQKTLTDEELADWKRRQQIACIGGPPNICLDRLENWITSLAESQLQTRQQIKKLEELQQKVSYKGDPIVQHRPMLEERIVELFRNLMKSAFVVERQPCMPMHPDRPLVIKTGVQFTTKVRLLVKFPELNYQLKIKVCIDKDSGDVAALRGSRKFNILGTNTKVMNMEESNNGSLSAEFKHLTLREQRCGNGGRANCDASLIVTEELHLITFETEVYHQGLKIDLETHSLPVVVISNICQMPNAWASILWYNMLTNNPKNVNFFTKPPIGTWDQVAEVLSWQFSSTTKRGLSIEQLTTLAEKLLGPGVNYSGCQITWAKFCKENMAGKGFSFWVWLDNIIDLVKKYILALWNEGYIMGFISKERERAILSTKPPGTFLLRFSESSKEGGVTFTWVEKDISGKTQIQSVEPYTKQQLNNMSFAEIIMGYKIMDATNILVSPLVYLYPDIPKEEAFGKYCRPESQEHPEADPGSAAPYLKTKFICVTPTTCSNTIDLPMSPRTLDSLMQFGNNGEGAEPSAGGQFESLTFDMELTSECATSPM
Outline: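 HepG2 cells transiently transfected with cis-element-driven multiple reporter transcription units; after 24 h chemical exposure, reporter mRNA measured by RT-PCR, 6-FAM primer-extension labelling, HpaI digestion and capillary electrophoresis. Bidirectional fitting versus DMSO baseline.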

[15] = ATG_TA_CIS: Attagene CIS-FACTORIAL HepG2 Assay for human TA Basal Promoter (AID 2282964); conditions: HepG2 Attagene CIS-factorial TA basal promoter reporter; actives raise or lower the signal
Outline: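 Transfected HepG2, 24 h compound exposure; RNA → RT-PCR → FAM primer extension → HpaI cut → CE fluorescence. Gain/loss-of-signal fitted against DMSO negative control. Background-control readout.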

[16] = ATG_TCF_b_cat_CIS: Attagene CIS-FACTORIAL HepG2 Assay for human T-Cell-Factor with beta-catenin (TCF/b-cat) (AID 2282965); conditions: HepG2 TCF/beta-catenin cis-reporter transcription, actives raise or lower the signal
Outline: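 HepG2 cells transiently transfected with multiple cis-promoter-regulated reporter transcription units, so endogenous transcription factor activity is measured. Reporter mRNA read 24 hours after dosing by RT-PCR, fluorescent labelling and capillary electrophoresis; bidirectional fitting against DMSO.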

[17] = ATG_TAL_CIS: Attagene CIS-FACTORIAL HepG2 Assay for human TAL Basal Promoter (AID 2282966); conditions: HepG2 Attagene cis-factorial TAL promoter reporter; actives raise or lower the signal;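 further: background control endpoint measuring basal TAL promoter reporter mRNA not a specific factor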
Outline: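 Steps: transfect HepG2 with multiple reporter transcription units; dose 24 h; isolate RNA, reverse-transcribe, PCR-amplify, label with 6-FAM, digest with HpaI; resolve by capillary electrophoresis. Bidirectional fitting against DMSO baseline.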

[18] = ATG_TGFb_CIS: Attagene CIS-FACTORIAL HepG2 Assay for human Transforming Growth Factor (TGF) (AID 2282967); conditions: HepG2 Attagene CIS TGFb reporter, mRNA transcription; actives raise or lower the signal
Outline: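 Readout: fluorescently labeled reporter cDNA fragments resolved by capillary electrophoresis after RT-PCR. Transfected HepG2 cells dosed for 24 h; endogenous TF activity at TGFB1-linked cis element; gain or loss fitted relative to DMSO.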

[19] = ATG_PBREM_CIS: Attagene CIS-FACTORIAL HepG2 Assay for human Phenobarbital-responsive Enhancer Module (PBREM) (AID 2282955); conditions: HepG2 PBREM cis-reporter, Attagene multiplexed transcription; actives raise or lower the signal
Outline: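 Readout: reporter mRNA, fluorescent RT-PCR fragments separated by capillary electrophoresis. System: HepG2 transiently transfected with cis-regulated reporter units. Exposure: 24 h. Analysis: bidirectional, DMSO baseline.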

[20] = ATG_PPRE_CIS: Attagene CIS-FACTORIAL HepG2 Assay for human Peroxisome Proliferator-activated Response Element (PPRE) (AID 2282958); conditions: HepG2 PPRE cis-element reporter, Attagene transcription factor profiling; actives raise or lower the signal
Outline: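 After human HepG2 hepatoma cells were transiently transfected with cis-promoter reporter constructs, they were exposed to test chemicals for 24 hours. Reporter RNA was then reverse-transcribed, PCR-amplified, FAM-labeled, HpaI-digested and quantified by capillary electrophoresis.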

Measured: AC50

CCCCC(CC)C(=O)O (stereo not drawn)
not listed: [19] | [20]
inactive: all other assays above

Cc1[nH]nc2c1N=C(c1ccccc1Cl)c1cc([N+](=O)[O-])ccc1N2
active: [1] 2.9 µM | [9] 3.76 µM | [12] 0.357 µM | [15] 0.288 µM | [16] 3.71 µM
not listed: [19] | [20]
inactive: all other assays above

CCCCCCCCCCCCCCCC(=O)OC
not listed: [5] | [20]
inactive: all other assays above

CC(=O)Nc1ccc(S(N)(=O)=O)cc1
not listed: [19]
inactive: all other assays above

CCCCCCC(C)(C)C(=O)O
active: [4] 188 µM | [6] 187 µM | [8] 164 µM | [9] 27.4 µM | [20] 55.5 µM
not listed: [1] | [19]
inactive: all other assays above

C=CC(C)(CCC=C(C)C)OC(C)=O (stereo not drawn)
active: [9] 22.8 µM
not listed: [1] | [2] | [11]
inactive: all other assays above

C=Cc1ccc(O)c(OC)c1
active: [9] 26.6 µM | [20] 13 µM
not listed: [1] | [2] | [12]
inactive: all other assays above

NS(=O)(=O)O
not listed: [1] | [10] | [12]
inactive: all other assays above

Cc1cccc2c1ccc1ccccc12
active: [9] 27.4 µM
not listed: [1] | [19] | [20]
inactive: all other assays above

O=CC(F)(F)C(F)(F)C(F)(F)F
not listed: [1] | [19]
inactive: all other assays above

CC(C)(O)C(=O)c1ccccc1
active: [9] 36.2 µM
not listed: [1] | [12]
inactive: all other assays above

Oc1cccc2c(O)cccc12
active: [9] 27.1 µM
not listed: [1] | [5]
inactive: all other assays above
